Source: ChEMBL document CHEMBL1157539, “Thousands of chemical starting points for antimalarial lead identification” (Nature, 2010)

Experiments:
Format in all cases: functional
[1] = test system: Plasmodium falciparum; test: GSK_TCMDC: Inhibition of Plasmodium falciparum 3D7 in whole red blood cells, using parasite LDH activity as an index of growth. Test compounds present at 2uM
[2] = test system: Plasmodium falciparum; test: GSK_TCMDC: Inhibition of Plasmodium falciparum Dd2 in whole red blood cells, using parasite LDH activity as an index of growth. Test compounds present at 2uM
[3] = test system: HepG2; test: GSK_TCMDC: Percent inhibition of human HepG2 cell line. Test compounds present at 10uM.

Structure (SMILES) | Inhibition [1] | Inhibition [2] | Inhibition [3]
CCN(CC)CCOC(=O)c1ccc(NC(=O)c2cn(-c3ccccc3)nc2-c2cccs2)cc1.Cl | 100% | 59% | 25%
COc1cc(NC(=O)/C=C/c2cccc3cc[nH]c23)ccc1OCCN(C(C)C)C(C)C.Cl | 99% | 51% | 11%
O=C(Nc1cccc(C(F)(F)F)c1)c1cccc(S(=O)(=O)NCC2CCN(CC3CCCCC3)CC2)c1.O=C(O)C(F)(F)F | 97% | 5% | 27%
N=C(NCc1ccccc1)Nc1nc(-c2ccc(OCCCn3ccnc3)cc2)cs1 | 100% | 55% | 10%
Cc1[nH]c2ccc(-c3ccccc3)cc2c(=O)c1Br | 97% | 97% | 0%
COc1ccc2nccc([C@@H](O)CN3CCC(NC(=O)Cc4ccc(Br)c5ccccc45)CC3)c2c1 | 98% | 40% | 10%
CC(C)CNCc1ccc(-c2cccc(CNC3CCN(Cc4ccccc4)CC3)c2)cc1.O=C(O)C(F)(F)F | 100% | 100% | 34%
O=C(/C=C/c1ccc(C(F)(F)F)cc1)N1CCc2cc3nccc(N4CCN5CCC[C@H]5C4)c3cc21 | 86% | 21% | 0%
Br.CC[C@H]1CN2CCc3cc(OC)c(OC)cc3[C@@H]2C[C@@H]1CC1=NCCc2c1[nH]c1ccc(OCc3ccccc3)cc21 | 100% | 89% | 57%
CN(C)c1ccc(C=CC(=O)NC(=O)c2ccccc2O)cc1 | 92% | 97% | 6%
COc1ccc(NC(=O)[C@H](Cc2ccccc2)Nc2cc(C)nc(NCc3ccccc3C)n2)cc1.O=C(O)C(F)(F)F | 100% | 71% | 16%
CC(=NNC(=N)N)c1ccc2c(ccc3ccccc32)c1.Cl | 100% | 15% | 47%
Oc1nc(Cc2ccccc2)nc2ccc(Cl)cc12 | 92% | 76% | 13%
Cc1ccc2c(O)c([N+](=O)[O-])c(O)nc2c1 | 98% | 0% | 3%
O=C(NCCCN1CCC(N2CCCCC2)CC1)C1=Cc2cc(Br)ccc2OC1 | 100% | 19% | 26%
Cc1cc(N[C@@H](Cc2ccccc2)C(=O)NCCc2ccccc2)nc(NCc2ccccc2C)n1.O=C(O)C(F)(F)F | 99% | 85% | 37%
COc1ccc(C(=O)CCC(=O)N(Cc2ccc(-c3ccc(CNCCc4ccccc4)cn3)cc2)C(C)CN(C)C)cc1F.O=C(O)C(F)(F)F (configuration not stated) | 98% | 57% | 20%
CCCCCOc1ccc(/N=C2\C=C(O)C(=O)c3ccccc32)cc1 | 99% | 96% | 10%
CC(C)N1CCC(NC(=O)N2CCCN(c3ncnc4cc(-c5ccc(Cl)cc5)sc34)CC2)CC1.O=C(O)C(F)(F)F | 81% | 7% | 6%
Cl.FC(F)(F)c1ccc2c(NCCNc3ccnc4cc(C(F)(F)F)ccc34)ccnc2c1 | 100% | 100% | 21%

Structure (SMILES) | Inhibition [1] | Inhibition [2] | Inhibition [3]
COc1ccc(N2CCN(CCCCNC(=O)c3ccc(NC(=O)c4cc(C(F)(F)F)cc(C(F)(F)F)c4)cc3)CC2)c(OC)c1 | 100% | 99% | 30%
CN1CCC(N2CCN(Cc3cccc(-c4ccc(-c5nc6ccccc6[nH]5)cc4)c3)CC2)CC1.O=C(O)C(F)(F)F | 100% | 99% | 56%
Clc1ccc(CNc2nc(NCCc3c[nH]cn3)nc(Nc3ccc4c(c3)OCO4)n2)cc1 | 84% | 6% | 8%
O=C(CCNc1ccnc(NCCc2ccc(F)cc2)n1)Nc1ccccc1.O=C(O)C(F)(F)F | 95% | 10% | 9%
CC1(C)CC(=O)c2c(O)cc(OCc3ccncc3)cc2O1.Cl | 92% | 47% | 80%
CC(=O)Nc1ccc(CN2Cc3ccc(NC(=O)Nc4ccc(Oc5ccccc5)cc4)cc3C2)s1 | 91% | 25% | 9%
O=C(N[C@@H](CC1CCCCC1)C(=O)NCc1cccc(C(F)(F)F)c1)c1ccc(O)c(-c2ccc(Cl)c(Cl)c2)c1 | 98% | 100% | 0%
CC(Cc1ccc(NC(=O)c2ccc(CNCCCCc3ccccc3)cc2)cc1)NCCc1cccc(Cl)c1.Cl (configuration not stated) | 100% | 96% | 100%
O=C(Nc1cccc(Cl)c1Cl)NC1CCN(Cc2cccc(O)c2)CC1.O=C(O)C(F)(F)F | 98% | 1% | 1%
COc1ccc(C2C(C(=O)OC3CCCC3)=C(C)NC3=C2C(=O)CCC3)cc1Br (configuration not stated) | 94% | 77% | 0%
COc1cccc(-c2cc(C(F)(F)F)n3ncc(C(=O)Nc4cc(Cl)ccc4O)c3n2)c1 | 99% | 99% | 0%
O=C(Nc1cccc(CN2CCCN(Cc3cccc(O)c3)CC2)c1)c1cc2ccccc2s1.O=C(O)C(F)(F)F | 100% | 75% | 15%
COc1ccc(-c2nnc(Sc3ccc(C#N)c([N+](=O)[O-])c3)n2CC(C)C)cc1 | 97% | 78% | 3%
COc1cc(NC(=O)N2CCc3ccc(OCCN4CCCCC4)cc32)cc(C(F)(F)F)c1.O=C(O)C(F)(F)F | 100% | 93% | 9%
CN(C)c1ccc(/N=C2/N/C(=N/c3ccc(N(C)C)cc3)c3ccccc32)cc1 | 93% | 20% | 23%
Nc1ncc(-c2ccc3[nH]ccc3c2)c2ccc(-c3ccncc3)cc12 | 100% | 100% | 42%
CN(C)CCn1c(=N)n(CC(O)c2ccc(Cl)c(Cl)c2)c2ccccc21.Cl (configuration not stated) | 99% | 6% | 20%
CC1(C)N=C(N)N=C(N)N1OCc1cc(Cl)c(CON2C(N)=NC(N)=NC2(C)C)cc1Cl | 94% | 77% | 21%
COc1ccc(S(=O)(=O)Nc2ccc(C(=O)NCc3ccccc3C(F)(F)F)cc2)cc1N1CCN(CC2CC2)CC1.O=C(O)C(F)(F)F | 92% | 5% | 27%
CNC(=O)c1cnc(Nc2ccc(N3CCN(C)CC3)cc2)nc1Nc1cccc(OC(C)C)c1.O=C(O)C(F)(F)F | 100% | 100% | 16%

Structure (SMILES) | Inhibition [1] | Inhibition [2] | Inhibition [3]
CC(C)N(Cc1ccc(-c2ccc(C(F)(F)F)cc2)cc1)C(=O)Cn1c(SCc2cccc(F)c2F)cc(=O)c2cc(CN3CCCCC3)ccc21.Cl | 100% | 59% | 97%
O=C(NCCc1ccccc1)N(Cc1cccc(-c2ccc(CNCCc3ccccc3)cc2)c1)C1CCN(Cc2ccccc2)CC1.O=C(O)C(F)(F)F | 90% | 91% | 94%
Cc1cc(NC(=O)c2cc(Br)ccc2Cl)n(-c2nc(C)c(C)c(=O)[nH]2)n1 | 91% | 83% | 54%
CCOc1ccc2c(=NN=Cc3cccc(Cl)c3)cc(C)[nH]c2c1 | 93% | 34% | 0%
COc1ccc(NC(=O)[C@H](CC(C)C)Nc2cc(C)nc(NCCc3ccccc3)n2)cc1.O=C(O)C(F)(F)F | 100% | 74% | 13%
O=C(NOCCCCOc1ccc(Cl)c(Cl)c1)c1ccccc1 | 98% | 1% | 2%
O=C(NCCCCN1CCC(c2ccc3c(c2OCc2ccccn2)CCCC3)CC1)c1ccc(NC(=O)c2ccc(Cl)cc2)cc1 | 100% | 70% | 31%
CCN(CC)CC(O)CNc1c2ccc([N+](=O)[O-])cc2nc2cc(OC)c(OC)cc12.Cl (configuration not stated) | 100% | 100% | 78%
CN(C)CCOc1cc(NC(=O)Nc2ccc(-c3ccncc3)c(Cl)c2)ccc1I | 100% | 100% | 43%
COCCNCc1ccc(-c2cccc(CNC3CCN(Cc4ccccc4)CC3)c2)cc1.O=C(O)C(F)(F)F | 100% | 100% | 30%
CC(CNC(=O)C(c1cc2ccccc2o1)N1CCN(C(c2ccccc2)c2ccccc2)CC1)c1ccccc1 (configuration not stated) | 99% | 89% | 2%
Cc1cccc(NC(=O)c2cnc(N3CCN(c4ccncc4)CC3)c(Cl)c2)c1.O=C(O)C(F)(F)F | 100% | 54% | 36%
COc1cc(Cc2cnc(N)nc2N)cc(OC)c1OCCNC(=O)[C@@H](N)CCC(=O)O.Cl | 96% | 0% | 0%
CC(C)CNCc1cccc(-c2cccc(CN(CCCN3CCN(C)CC3)C(=O)NC3CCCCC3)c2)c1.O=C(O)C(F)(F)F | 100% | 84% | 16%
CCOC(=O)c1nc(-c2cc(Cl)nc(Cl)c2)[nH]c1NC(=S)NCc1ccc(NS(C)(=O)=O)cc1 | 100% | 98% | 0%
COc1ccccc1CNc1nc(Nc2ccccc2C)nc2ccccc12 | 100% | 67% | 24%
N=C(NCCCCCCCCNC(=N)Nc1ccc(Cl)cc1)Nc1ccc(Cl)cc1 | 93% | 89% | 10%
Cc1[nH]c(C)c(-c2ccc(-c3ccccc3F)nc2)c(=O)c1Cl | 97% | 97% | 7%
O=C(Cn1c(CCc2cccc(F)c2F)nc(=O)c2ccccc21)N(CCN1CCCCC1)Cc1ccc(-c2ccc(C(F)(F)F)cc2)cc1.O=C(O)C(O)C(O)C(=O)O | 100% | 89% | 32%
